Source: PubChem (National Center for Advancing Translational Sciences (NCATS))
Rows were chosen to be rich in hits. Some 20% of all compounds tested hit in one or more screens of this group.
Shiga inhibitor – A qHTS for Small Molecule Inhibitors of Shiga Toxin; Vero cells, Shiga toxin protein synthesis inhibition reporter; inhibition, % at 38.7 µM; 9.2% of 290,000 active; in the data active means inhibition mostly above about 28%, no sharp cut-off; inactive means mostly below about 43%; further: 0% is about no effect
Pf growth 48h – Primary qHTS for delayed death inhibitors of the malarial parasite plastid, 48 hour incubation. P. falciparum luciferase growth in erythrocytes, 48 h. Potency, µM (titrated, usually from 28.7 µM), without a hit: at the highest dose activity change, negative = inhibition, hits mostly inhibitors. 5.9% of 310,000 active. AID 504832, 2011; further: potency means the concentration at half of the fitted maximal effect; on the % scale 0 is the no-effect control and ±100 the full control effect
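Luminescence readout; reporter = integrated firefly luciferase in P. falciparum. RBC culture at 2% hematocrit, 0.1% parasitemia final, 37 C/5% CO2; decreased signal taken as growth inhibition.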
Cycloheximide cs – Cycloheximide Counterscreen for Small Molecule Inhibitors of Shiga Toxin. cell reporter, cycloheximide protein synthesis inhibition counterscreen. max response, %. 12% of 300,000 active. AID 2314, 2010; in the data active means max response mostly above about 13%, no sharp cut-off; inactive means mostly below about 14%; further: read at 38.3 µM for the half of the compounds with a filed dose; 0% is about no effect
HCMV inh – qHTS Assay for inhibitors of the human cytomegalovirus (HCMV). HFF cells, HCMV-luciferase reporter, 72 h; active compounds read low. activity change, negative = inhibition, % at 57.5 µM. 4.5% of 410,000 active. AID 1259415, 2018; in the data active means activity change below about -60%; inconclusive means no clear call, values can overlap the other calls; inactive means above about -39%; further: on the % scale 0 is the no-effect control and ±100 the full control effect
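Luciferase read-out from HCMV-luciferase-infected HFFs (MOI 1 PFU/cell) 72 h post infection at 37C; compounds added after 16 h cell attachment; activity normalized between buffer-only basal and Salinomycin (10uM) inhibitor controls.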
Pf growth 96h – Primary qHTS for delayed death inhibitors of the malarial parasite plastid, 96 hour incubation; Potency, µM (series often up to 28.7 µM), without a hit: at the highest dose activity change, negative = inhibition, most hits filed as inhibitors; 6.9% of 320,000 active; AID 504834, 2011; P. falciparum luciferase reporter growth, 96 h; further: potency means the concentration at half of the fitted maximal effect; on the % scale 0 is the no-effect control and ±100 the full control effect
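96 h incubation, 37 C, 5% CO2, of luciferase-reporter P. falciparum-infected RBCs (2% hematocrit, 0.05% parasitemia final) with test compounds; endpoint luminescence.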
Numbers without * were called inactive; i = inactive; ? = inconclusive; . = no result shown. Unless noted, the call rests on the fitted dose curve; in most records, active means well fitted inhibition curve with a large enough effect; inconclusive means small, poorly fitted or top-dose-only effect, or another doubt; inactive means no such curve, though single readings can be large or run the other way.

SMILES | Shiga inhibitor | Pf growth 48h | Cycloheximide cs | HCMV inh | Pf growth 96h
CCOC(=O)c1ccc(NC(=O)c2nccnc2C(=O)O)cc1 | 24.3 | . | 11.5 | -74.5* | -24.2%
O=C(C1=C(O)C(=O)N(c2ncccn2)C1c1ccc(Cl)cc1)c1ccco1 (centres undefined) | i | -28.2% | 24.6 | 45.8 | ?
CC(C)Nc1nc(NC(C)C)nc(SCCOC(=O)Nc2ccc(Cl)cc2Cl)n1 | -5.7 | -5.0% | 21.5* | 6.7 | 0.5%
c1ccc(Cc2cc[n+](Cc3ccccn3)cc2)cc1 | 20.2 | 4.15µM* | 0.8 | 27.7 | 1.04µM*
CCCC(C(=O)NCc1ccccc1)N(C(=O)Cn1nnc(-c2cccs2)n1)c1ccc2c(c1)OCCO2 (centres undefined) | -7.6 | ? | 3.8 | 22.2 | ?
C#CC[N+](CC)(CC)CC#Cc1cccc(Cl)c1 | -7.3 | 10.4µM* | -4.3 | -12.2 | ?
COc1ccccc1-c1cc(C(=O)N2CCN(S(=O)(=O)c3ccc(C)cc3)CC2)[nH]n1 | -10.1 | 0.465µM* | -2.9 | -28.1 | 14.7µM*
O=S(=O)(NCC(Nc1ccc(Cl)cc1)c1ccccc1)c1ccc(Cl)cc1 (centres undefined) | -4.3 | ? | -5.9 | ? | ?
COc1cc(NC(=O)c2ccc3c(c2)OCCO3)ccc1NC(=O)c1ccco1 | 39.2* | 60.5% | 18.9* | -26.3 | 2.33µM*
Cc1ccc(-c2nnc(-c3cccs3)o2)cc1 | 71.7* | 89.8% | 31.4* | 13.4 | -5.8%
O=C(Nc1nc2ccccc2[nH]1)C1CCCC1 | 81.2* | 321.5% | 60.5* | 34.9 | -19.2%
Cc1ccc(OCC(=O)c2c(N)n(C)c(=O)n(C)c2=O)c([N+](=O)[O-])n1 | . | -8.4% | . | -8.8 | ?
CCc1ccc(NC(=O)CN(c2ccc(C)cc2)S(=O)(=O)c2c(C)nn(C)c2C)cc1 | . | . | . | -8.7 | .
CCCNC(=O)c1ccc2c(c1)N=C(CCC)c1ccccc1S2 | . | . | . | -86.1* | .
CCc1cc(C(=O)Nc2ccc(OC)nc2)sc1C | . | 39.0% | . | 9.1 | -9.5%
O=C(Oc1ccc(-n2cnnn2)cc1)c1ccccc1 | 8.1 | -6.7% | 0.6 | -5.5 | 25.9%
CC(C)Cn1c(N)c(C(=O)COC(=O)c2ccc3ccccc3n2)c(=O)n(C)c1=O | 55.8 | -17.4% | -0.4 | 16.1 | 4.15µM*
COc1ccc(NC(=O)N2CCC(CN3CCCC3)CC2)c(OC)c1 | . | . | . | 47.0 | .
COc1cccc(C2=NN(C(=O)C3CC3)C(O)(C(F)(F)F)C2)c1 (centres undefined) | . | . | . | 9.9 | .
COc1ccc(C2CC(C(F)(F)F)n3nc(CO)c(Cl)c3N2)cc1OC (centres undefined) | -12.0 | 1.3% | -3.8 | 21.9 | 7.38µM*
COc1ccccc1-c1cn(CC[C@@H]2CC[C@H](NC(=O)C3CCC3)[C@@H](CO)O2)nn1 | . | . | . | -3.6 | .
O=S1(=O)N[C@H](Cc2ccccc2)COc2cc(Br)ccc21 | . | . | . | -17.2 | .
CN1CCN(Cc2cccc(Oc3ccc(Cl)cc3)c2)CC1 | 45.4 | . | 21.5 | -60.8* | ?
CN1CCN(C(c2ccccc2)c2nnnn2Cc2ccccc2)CC1 (centres undefined) | -5.7 | 1.4% | -2.1 | -36.9 | -21.6%
COc1cc(NC(=O)Cc2ccccc2)cc(OC)c1 | -8.4 | . | -0.3 | 3.3 | 13.7%
SMILES | Shiga inhibitor | Pf growth 48h | Cycloheximide cs | HCMV inh | Pf growth 96h
CCOC(=O)c1sc(=NC(=O)c2ccccc2Br)n(C)c1C | 86.8* | 107.3% | 29.7* | 88.7 | 38.9%
COc1ccccc1NC(=O)COc1ccc(Br)cc1CNCCCN1CCOCC1 | 23.1 | ? | 11.0 | ? | 1.5%
COc1ccc(CN2CCN(Cc3ccccc3F)CC2)cc1OC | -4.0 | 6.4% | -1.0 | -13.6 | 0.0%
CCCn1c(=N)n(CC(=O)c2ccc(Cl)cc2)c2ccccc21 | -2.4 | ? | -1.2 | -83.3* | ?
O=C(CSc1nnc(-c2ccccc2)o1)N1CCCCC1 | 90.2* | 91.5% | 18.0* | 38.1 | ?
COc1ccc(/C=C/C(=O)Oc2ccc(C)cc2)cc1 | 39.6 | 0.0% | 1.3 | -12.2 | ?
O=C(NCc1nc2ccccc2[nH]1)C1CCCCC1 | 10.9 | 11.3% | 7.6 | -36.7 | 154.2%
COc1ccc(C(=O)O)c(O)c1 | . | . | . | 16.5 | .
COc1cnc(-c2ccccc2)nc1Oc1ccccc1C | 3.0 | ? | 3.4 | -19.5 | ?
COc1ccc(NS(=O)(=O)c2cccc(C(=O)NNC(=O)c3cc(C)oc3C)c2)cc1 | -1.6 | 1.1% | -2.1 | -100.9* | 24.2%
COc1ccc(Cc2nnn(CC(=O)O)n2)cc1 | -8.1 | 4.3% | -1.9 | -2.1 | -6.2%
CCCCCN(C(=O)CCC(=O)OCc1ccc(C(C)(C)C)cc1)c1c(N)n(CCCC)c(=O)[nH]c1=O | -20.1 | ? | -3.4 | -17.6 | 8.28µM*
Cn1nc(C(=O)NC2CCCCC2)c2c1-c1ccccc1S(=O)(=O)C2 | -9.8 | 2.8% | -7.7 | -85.0* | 18.2%
COc1ccc(Nc2cc(Nc3ccccc3)ncn2)cc1 | 48.9* | 94.0% | 31.4* | 77.0 | 1.3%
Cc1ccc(/C=C2\SC(=S)N(CCC(=O)NNS(=O)(=O)c3ccc(C)cc3)C2=O)cc1 | 13.2 | 31.3% | 24.5* | 101.3 | 0.0%
O=C(N/N=C/c1cc(Br)cs1)c1c[nH]c2ccccc12 | 62.4* | ? | 44.2* | 25.5 | ?
Cc1cc(C)c(C(=O)N2CCCC(CNS(=O)(=O)N(C)C)C2)o1 (centres undefined) | 16.4 | 23.9% | 11.3 | 11.5 | ?
C/C(=N\NC(=O)c1cc(Br)ccc1O)c1cccc(NC(=O)c2ccccc2F)c1 | 43.3* | 2.6% | 18.8 | -26.6 | 5.3%
CCc1sc(C(=O)Nc2ccccc2N2CCOCC2)cc1C | 12.1 | -17.2% | -0.8 | -75.4* | 3.8%
O=C(CSc1ccc(-c2ccccn2)nn1)N1CCc2ccccc21 | 42.0* | 4.0% | 19.1 | 3.7 | 22.5%
COC(=O)CCN(C(=O)c1ccc(Cl)c([N+](=O)[O-])c1)c1ccccn1 | -2.3 | ? | 0.7 | 5.6 | 113.2%
CCOC(=O)c1cc(-c2ccccc2)sc1NC(=O)CCN1C(=O)c2ccccc2C1=O | -8.6 | 12.7% | -3.2 | ? | ?
CCN1C(=O)C(CC(=O)N2CCN(C(c3ccccc3)c3ccccc3)CC2)N(CC)C1=O (centres undefined) | -9.0 | 11.7µM* | 0.4 | 19.7 | ?
O=C(Cn1nnc(-c2ccccc2)n1)N/N=C/c1cc([N+](=O)[O-])ccc1O | 16.7 | 9.3% | -2.5 | -73.0* | 10.4µM*
C/C(=N\Nc1nccnc1Cl)c1c(F)c(F)c(F)c(F)c1F | 29.0 | 4.6% | 11.5 | -35.8 | -6.9%
CCN1CCN(Cc2ccc(C)cc2C)CC1 | 35.9 | 15.7% | -3.5 | 7.8 | ?
